D3 antag: antagonists of human D3 dopamine receptor. 360,000 tested, 2.5% active. D3R cells, DiscoveRx beta-arrestin luminescence, antagonist mode; hits give low values. AID 652054. max response, negative = inhibition, %. P35462; in the data active = max response below about -50%
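Cells plated overnight at 1500 cells/well, then exposed to library compounds with dopamine controls for 90 minutes at 37 degrees C. DiscoveRx reagent added for 30–60 minutes at room temperature; luminescence read, quantitative HTS format.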
D1 ag: agonists of human D1 dopamine receptor; HEK293 T-REx D1 cells, calcium flux, agonist mode; P21728; AID 504660; 360,000 tested, 1% active; activation, % at 2 µM; in the data active = activation above about 30%
Target sequence (P21728 whole entry, looked up): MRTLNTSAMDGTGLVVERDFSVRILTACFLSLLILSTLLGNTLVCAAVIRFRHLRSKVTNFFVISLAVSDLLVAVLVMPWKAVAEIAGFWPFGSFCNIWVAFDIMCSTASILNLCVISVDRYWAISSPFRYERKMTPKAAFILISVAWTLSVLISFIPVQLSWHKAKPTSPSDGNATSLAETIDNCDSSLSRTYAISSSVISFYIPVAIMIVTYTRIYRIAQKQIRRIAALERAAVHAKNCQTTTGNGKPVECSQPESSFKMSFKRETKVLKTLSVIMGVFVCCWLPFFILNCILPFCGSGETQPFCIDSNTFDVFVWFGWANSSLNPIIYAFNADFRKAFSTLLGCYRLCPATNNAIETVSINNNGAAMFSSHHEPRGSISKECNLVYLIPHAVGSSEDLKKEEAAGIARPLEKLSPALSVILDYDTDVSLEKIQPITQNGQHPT
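Agonism was scored from calcium flux recorded over 180 s (1 read/s) after pintool compound addition, following a 10-cycle baseline. Cells were inducible force-coupled HEK293 TREx D1, plated overnight at 30 C and loaded with no-wash calcium dye.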
D1 potentiator: potentiators of human D1 dopamine receptor. P21728. HEK293 TREx D1 cells, calcium flux, dopamine EC20 potentiation. potentiation, % at 10 µM. 360,000 tested, 0.036% active. AID 504651; in the data active = potentiation above about 30%
DRD3 agonist: agonists of human D3 dopamine receptor; P35462; D3R DiscoveRx beta-arrestin cells, luminescence, 90 min; max activation, %; 410,000 tested, 0.58% active; in the data active = max activation above about 30%
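Agonist-mode cell screen: cells plated at 1500/well and incubated overnight at 37 °C, then exposed to library compounds for 90 min at 37 °C. Detection reagent was added for 30–60 min at room temperature, and luminescence was read.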
D1 antag: human D1 dopamine receptor antagonism; HEK293 TREx D1 cells, calcium flux, dopamine EC80; hits give low values; activity change, negative = inhibition, % at 10 µM; 360,000 tested, 3.2% active; P21728; in the data active = activity change below about -30%
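Inducible Hek293 Trex D1 cells (tetracycline, overnight, 30 C). Calcium dye 30–90 min RT. Antagonist mode: EC80 dopamine added after 180 s compound read.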
Large screens that a line does not name were inactive. Most compounds without a hit are left out; they make up all but 6.1% or so of the library.

COc1ccc(C(=O)Nc2cccc(NC(=O)c3cccs3)c2)cc1	D1 antag -31
COc1cc(OC)c(C2CC(=O)N3CN(c4ccccc4)CSC3=C2C#N)cc1OC (centres undefined)	none
Cc1[nH]c2c(Cl)cccc2c(=O)c1CN1CCCC1	D3 antag -65.3
COc1ccccc1NC(=O)/C(C#N)=C/c1ccncc1	none
NC(=O)C1CCN(C(=O)C2CC(=O)N(c3ccc4c(c3)OCCO4)C2)CC1 (centres undefined)	D1 antag -34
CC(C)(C)C(=O)NC1=NN(c2c(Cl)cc(Cl)cc2Cl)C(=O)C1	D3 antag -58.6
CC(C)CCN(C(=O)Nc1ccc(Cl)cc1)C1CCN(C(C)C)CC1	D3 antag -59
CCC(=O)N(CC)c1nc(-c2cc(OC)ccc2OC)cs1	D1 ag 34
COc1ccc(CCN2CC(C(=O)N3CCCCCC3)CCC2=O)cc1 (centres undefined)	none
CCOc1ccccc1NC(=S)N(CCOC)C1CCN(C(C)=O)CC1	none
C(=N\N1CCN(Cc2ccccc2)CC1)/c1ccccc1	none
COc1ccc(/C(C)=N/NC(=O)c2nnn(-c3nonc3N)c2-c2cccs2)cc1	D1 ag 56.6
Nc1nc(N2CCCCC2)c(C=O)c(N2CCCCC2)n1	D1 antag -36
Cc1cccc(N(C(=O)C(F)(F)F)C(C(=O)NC2CCCCC2)c2cccs2)c1 (centres undefined)	none (no result: D1 ag, D1 potentiator, D1 antag)
CCN(C(=O)COc1ccc(C(C)=O)cc1)c1cccc2ccccc12	D3 antag -72.1 (no result: D1 ag, D1 potentiator, D1 antag)
Cc1ccc2ccc(C(Nc3ccccc3)c3ccccc3)c(O)c2n1 (centres undefined)	D3 antag inconclusive (no result: D1 ag, D1 potentiator, D1 antag)
COc1ccccc1COCC(O)CNCC1(N2CCCCC2)CCCCC1 (centres undefined)	D3 antag -60.3
Cc1nc(CSc2nsc(/C=C/N(C)C)c2C#N)cs1	D1 ag 31.0
c1ccc(COc2cccc(CN3CCN(c4ccccn4)CC3)c2)cc1	DRD3 agonist 39.2
O=C(NCc1cccnc1)c1cccc2c1C(=O)N(C1CCCCC1)C2	D1 antag -58
COc1ccc([N+](=O)[O-])cc1NCc1cccc([N+](=O)[O-])c1	D3 antag -52.8
O=C(O)c1cc([N+](=O)[O-])c(Sc2nc3ccccc3[nH]2)c([N+](=O)[O-])c1	none
C=CCN(CC=C)CCOc1ccc(C)cc1[N+](=O)[O-]	D3 antag -96
CCOc1ccc(N(CC(=O)N/N=C/c2cccnc2)S(C)(=O)=O)cc1	none
CC(=NO)c1cc(Br)c2cccc3c2c1CC3	none (no result: D1 ag, D1 potentiator, D1 antag)
CCN(CCCNC(=O)CN1C(=O)COc2ccc(S(=O)(=O)N3CCC(C)CC3)cc21)Cc1ccccc1	D3 antag -74
Cc1nc(-c2cccnc2)sc1C(=O)Nc1cccc(C(F)(F)F)c1	none
Cn1cc(S(=O)(=O)N2CCCC2)cc1C(=O)NCc1ccc(Cl)cc1	D1 antag -33
Cc1cc(=O)oc2cc(OC(C)C(=O)Nc3nccs3)ccc12 (centres undefined)	D1 antag -37
Cc1cc(C)c2c(N)c(C(=O)Nc3cccc(C)c3C)sc2n1	DRD3 agonist 92, D1 antag -31
Cc1cc(C)c(NC(=O)CSc2nnc(CNC(=O)c3ccco3)o2)c(C)c1	none
Cc1nn(-c2ccccc2)c(C)c1/C=N/n1c(-c2ccncc2)n[nH]c1=S	D3 antag -52
COC(=O)c1cc2sc(Cl)cc2n1Cc1c(C)cc(C)cc1C	none (no result: D3 antag)
COc1cc(/C=C2/SC(=S)N(CC3CCCO3)C2=O)ccc1O (centres undefined)	D1 ag 87
c1ccc(CCNCC2COc3ccccc3O2)cc1 (centres undefined)	D3 antag -85.5
O=C(c1cnn2c(C(F)(F)F)cc(-c3cccs3)nc12)N1CCN(C(c2ccccc2)c2ccccc2)CC1	D1 antag -46.5
CN1CCN(C(=O)Nc2cccc(Cl)c2)c2cccnc21	D1 ag 47 (no result: D3 antag)
CCOc1cc(CNc2ccc(S(N)(=O)=O)cc2)cc(Cl)c1OC	none
CCOc1ccc(CCNC(=O)CN2C(=O)COc3ccc(S(=O)(=O)N4CCCC4)cc32)cc1	none (no result: D3 antag)
COc1ccc(CCNc2nc(-c3sc(N)nc3C)cs2)cc1OC	D1 antag -61
O=C(c1cc2c(s1)-c1ccccc1OC2)N1CCc2ccccc2C1	D1 antag -54
Cc1ccc(C)n1-n1cnc2sc3c(c2c1=O)CCC3	D1 antag -33
O=C(O)/C=C/c1cc(F)c(S(=O)(=O)N2CCN(S(=O)(=O)c3ccc4c(c3)OCCO4)CC2)cc1F	none (no result: D3 antag, DRD3 agonist)
O=C(NC1CC(=O)N(c2ccc3c(c2)OCCO3)C1)c1c(F)cccc1Cl (centres undefined)	none (no result: D3 antag)
N#C/C(=C\c1ccc(N2CCOCC2)o1)C(=O)NCC1CCCO1 (centres undefined)	D3 antag -82
Cc1cccc2c1-c1sc(C(=O)Nc3cccnc3)cc1CO2	none
COc1cc(/C=C/c2nc(C#N)c(NC3CCCCC3)o2)cc(OC)c1OC	none (no result: D3 antag)
CCN(CC)c1nc(N)c2c(N)n(-c3ccccc3C)c(=S)c(C#N)c2c1C#N	D3 antag -82
CC(C)CN1CCC(CN2CCNC(=O)C2=O)CC1	none (no result: D1 ag, D1 potentiator, D1 antag)
CN(CCCC1CCCC1)C(=O)CC1C(=O)NCCN1Cc1cccc(F)c1F (centres undefined)	D1 potentiator 30
COc1ccc(/C=N/NC(=O)c2cccc(NC(C)=O)c2)c(OC)c1	none
COc1ccccc1C(=O)Nc1ccc2nc(SCC(=O)N(C)c3ccccc3)sc2c1	DRD3 agonist 39 (no result: D3 antag)
O=C(CN1CCCCCCC1)N/N=C/c1ccc(F)cc1F	D1 antag -32
O=C(COCCOCCOCC(=O)Nc1c(I)cc(I)c(C(=O)O)c1I)Nc1c(I)cc(I)c(C(=O)O)c1I	none (no result: D3 antag, D1 ag, D1 potentiator, D1 antag)
O=C(NCc1cccnc1)Nc1cccc(Cl)c1Cl	D1 antag -30
O=C(CSc1nnc(-c2cccs2)o1)Oc1ccc(Cl)cc1	none (no result: D3 antag)
